From PubChem
FMDV inh = blocks foot and mouth disease virus | AID 1159524 | Potency, µM (top dose mostly 57.9 µM), usual class: inhibitors | 410,000 tested, 1.2% active | FMDV antiviral cell-based qHTS; calls by dose curve; tested in HEK293T cells; further: read-out not given here; nearly all actives have a fitted effect of over 45% in size
Marburg entry inh = inhibitors of Marburg virus binding or cell entry. Potency, µM (series often up to 37.8 µM), most hits filed as inhibitors. AID 540276. Marburg virus pseudotyped entry inhibition, cell reporter. 300,000 tested, 1.8% active; calls by dose curve; tested in HEK293 cells
LASV entry inh = blocks Lassa virus binding to or entry into cells; AID 540256; Lassa virus pseudotype entry inhibition, cell reporter; Potency, µM (top dose mostly 37.9 µM), hits mostly inhibitors; 300,000 tested, 1.2% active; calls by dose curve; tested in HEK293 cells; further: nearly all actives have a fitted effect of over 50% in size
HCMV antiviral = blocks human cytomegalovirus replication | activity change, negative = inhibition, % at 57.5 µM | 410,000 tested, 4.5% active | HFF cells, HCMV-luciferase reporter, 72 h; hits give low values; in the data active means activity change below about -60%; inconclusive means no clear call, values can overlap the other calls; inactive means above about -39%
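Screen run at 2 compound doses on HFFs infected with reporter HCMV, MOI 1 PFU/cell. Luciferase activity from cell lysates at 72 h post infection gave inhibition relative to buffer-only and Salinomycin wells.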
Each line names hits and unclear results; the compound was inactive in the other large screens. A selection: hits, their analogues and other compounds. The true share with any hit is near 6.2%.

COC(=O)C1=C(C(=O)OC)[C@@H]2N(C)c3ccccc3[C@@]23CCC(=O)N(Cc2cc(OC)c(OC)c(OC)c2)C3=N1	none (no result: FMDV inh, LASV entry inh, HCMV antiviral)
CN1C(=O)C2=NC(C3CCCC3)=NC2N(C)C1=O (stereo not given)	none (no result: FMDV inh, LASV entry inh, HCMV antiviral)
O=C(CN1CCC(n2nnc3cc(F)ccc32)CC1)NC1CC1	none
Cc1nc2ccc(C(C(F)(F)F)(C(F)(F)F)C(F)(F)F)cc2[nH]1	LASV entry inh 15.8µM
Cc1cc(C)nc(NC(N)=NCCc2ccccc2)n1	FMDV inh inconclusive, Marburg entry inh 7.1µM, LASV entry inh inconclusive, HCMV antiviral -96
O=C(NCCCN1CCN(c2ccccc2)CC1)c1ccc2nc(Cc3ccccc3)oc2c1	FMDV inh inconclusive, HCMV antiviral inconclusive (no result: Marburg entry inh)
O=C1CC(c2ccc3c(c2)OCO3)C2=C(CCCC2=O)N1 (stereo not given)	none
COc1ccc2c(c1)[C@@H](NC(=O)c1c(C)noc1C)[C@H](C)[C@@H](c1ccccc1)N2Cc1cccc(F)c1	none (no result: FMDV inh, Marburg entry inh, LASV entry inh)
CCN1CCCC1CNC(=O)C1=C(OC)CC(N(C)C)=C(NC(C)=O)C1 (stereo not given)	none (no result: FMDV inh, LASV entry inh, HCMV antiviral)
COc1cc2c(cc1NC(=O)CN1C(=O)NC3(CCc4ccccc43)C1=O)oc1ccccc12 (stereo not given)	Marburg entry inh 12µM, LASV entry inh inconclusive
CC(NCc1ccc(-c2ccccc2)cc1)C(O)c1ccccc1 (stereo not given)	FMDV inh inconclusive, Marburg entry inh inconclusive, LASV entry inh 4.6µM, HCMV antiviral -101
c1ccc2c(c1)[nH]c1c(N3CCCC3)ncnc12	FMDV inh 13µM, Marburg entry inh inconclusive, HCMV antiviral inconclusive
COc1cc(CN2CCOc3ccc(C(O)c4cccnc4)cc3C2)cc(OC)c1 (stereo not given)	none (no result: Marburg entry inh, LASV entry inh, HCMV antiviral)
O=C(Cn1nc2ccccc2n1)N/N=C/c1cc([N+](=O)[O-])ccc1O	Marburg entry inh 10µM, LASV entry inh inconclusive
CCn1cc(CNC(=O)c2ccc3nc(Cc4ccc(OC)cc4)oc3c2)cn1	HCMV antiviral -65
CCN(C(=O)CSc1nnc(-c2cc(OC)c(OC)c(OC)c2)o1)c1ccccc1	none
c1ccc(-c2csc3ncnc(NCc4ccccn4)c23)cc1	FMDV inh 16µM, HCMV antiviral -89 (no result: Marburg entry inh, LASV entry inh)
O=C(Nc1ccccc1)c1ccccc1NS(=O)(=O)c1ccc(Cl)s1	Marburg entry inh 20µM, LASV entry inh inconclusive, HCMV antiviral -64
CC[C@@H](C)[C@H](NS(=O)(=O)c1cccc2ccccc12)C(=O)N[C@H](C=O)Cc1c[nH]c2ccccc12	none (no result: Marburg entry inh, LASV entry inh, HCMV antiviral)
O=C(Nc1cccc(S(=O)(=O)N2CCOCC2)c1)c1cn(-c2ccccc2)nc1-c1ccccc1	Marburg entry inh inconclusive, LASV entry inh inconclusive, HCMV antiviral -64
CCOC(=O)c1cccn1C1C(=O)N(Cc2ccc(OC)cc2)c2ccc(OC)cc21 (stereo not given)	none (no result: FMDV inh, Marburg entry inh, LASV entry inh)
Cc1ccc(NC(=O)N2CCC(N3CCN(Cc4ccccc4)C(=O)C3=O)CC2)cc1Cl	none (no result: Marburg entry inh)
O=C(CCSCc1cccc(Cl)c1)NCc1ccc(F)cc1Cl	none (no result: Marburg entry inh)
COc1cc(=O)n2c(c1C(=O)N(C)Cc1nonc1C)CCN(Cc1cccc3ccccc13)CC2	none (no result: Marburg entry inh, LASV entry inh, HCMV antiviral)
COc1ccc(OC)c(CCNC(=O)c2cc3cccc4c3n2CCS4)c1	FMDV inh 4.47µM (no result: Marburg entry inh)
COc1cccc(C(=O)C(C#N)=C(SC)SC)c1	FMDV inh 28.2µM (no result: Marburg entry inh, LASV entry inh)
CCNC(=S)NCCC1=c2ccccc2=N/C1=C\c1c(O)n(C)c(=O)n(C)c1=O	FMDV inh 40µM (no result: Marburg entry inh, LASV entry inh)
C[C@@H]1CN([C@@H](C)CO)C(=O)CCCn2cc(nn2)CO[C@H]1CN(C)C(=O)Nc1cccc(F)c1	none (no result: FMDV inh, Marburg entry inh, LASV entry inh)
CSc1ccc(CNC(=O)CCc2c(C)nn(-c3ccc(N4CCCC4)nn3)c2C)cc1	none (no result: Marburg entry inh)
OC(COCC1COc2ccccc2O1)CN1CCc2ccccc2C1 (stereo not given)	none
CN1CCC(N(C)c2nc(-c3ccc([N+](=O)[O-])cc3)nc3ccccc23)CC1	Marburg entry inh 11.2µM, LASV entry inh inconclusive
NC(Cc1ccc(F)cc1)c1csc(NC(=O)NC(c2ccccc2)c2ccccc2)n1 (stereo not given)	FMDV inh inconclusive, HCMV antiviral -103 (no result: Marburg entry inh, LASV entry inh)
COc1cccc(CNC(=O)Cc2ccc(-n3c(=O)[nH]c4ccccc4c3=O)cc2)c1	Marburg entry inh inconclusive, LASV entry inh inconclusive, HCMV antiviral -97
Cn1cccc1/C=N/NC(=O)c1sc2ccccc2c1Cl	HCMV antiviral -102.2
Cn1nc([N+](=O)[O-])nc1Oc1ccc2ccccc2c1	HCMV antiviral -65
COc1ccc(S(=O)(=O)Nc2cccc(-c3ccc(N4CCCCCC4)nn3)c2)cc1	HCMV antiviral inconclusive (no result: Marburg entry inh)
Cc1ccc2occ(CC(=O)N3CCN(c4cccc(Cl)c4)CC3)c2c1	HCMV antiviral -71
Cc1cc(Cl)ccc1OCC(=O)NCc1ccncc1	none (no result: FMDV inh)
COc1ccc(-c2cc(C(F)(F)F)c3c(N)c(C(=O)NCCSC)sc3n2)cc1	none
